Consider 19 molecules from PubChem BioAssay (EPA / NIEHS).

The structures appear in SMILES notation. Inconclusive results are not listed. Activity calls are given as the source filed them. How the source made its calls: active means hit-call score of the fitted dose curve at least 0.9, where 1 is the maximum; inconclusive means response in the unintended direction; inactive means score below 0.9.

Assay [1] has as its target Cellular tumor antigen p53 (Homo sapiens) (UniProt P04637). Briefly: TOX21_p53_BLA_p2_ratio: Tox21 HCT-116 p53 Agonism Beta-lactamase Assay, Ratio, Phase 2 (AID 2283592). A digest of the protocol:
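DMSO-normalized, positive-direction endpoint derived from the 460 nm/530 nm FRET ratio in HCT116 p53 beta-lactamase reporter cells exposed 16 h at 37C and loaded with CCF4-AM for 2 h.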

Assay [2] in a line: TOX21_p53_BLA_p3_viability: Viability Assessment in the Tox21 HCT-116 p53 Agonism Beta-lactamase Assay, Phase 3 (AID 2283593).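 Further: cells exposed to compound for 16 h before reading.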 The procedure, abridged: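 Cellular ATP was quantified by CellTiter-Glo luminescence, read after 30 min at room temperature. Beforehand, HCT116 cells (4000/well) received compound 5 h post-seeding, 217-fold diluted from DMSO, then incubated 16 h at 37C.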

The nature of assay [3]: TOX21_p53_BLA_p5_viability: Viability Assessment in the Tox21 HCT-116 p53 Agonism Beta-lactamase Assay, Phase 5 (AID 2283600). The procedure, abridged:
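Here cell health was gauged by ATP levels in wells holding 4000 cells, each treated 16 h with DMSO-delivered compounds at 217-fold dilution; reduced luminescence marked toxicity.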

Assay [4] in a line: TOX21_p53_BLA_p4_viability: Viability Assessment in the Tox21 HCT-116 p53 Agonism Beta-lactamase Assay, Phase 4 (AID 2283597).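 Further: hits lower the luminescence signal meaning cytotoxicity.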 The procedure, abridged: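 In this multiplexed secondary endpoint, HCT116 cells (4000 per well, compound at 5 h, 16 h treatment) received CellTiter-Glo after the beta-lactamase read. Luminescence after 30 min RT reflects ATP, and falling signal marks cytotoxicity.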

Assay [5] concerns the target Cellular tumor antigen p53 (Homo sapiens) (UniProt P04637). In words: TOX21_p53_BLA_p5_ratio: Tox21 HCT-116 p53 Agonism Beta-lactamase Assay, Ratio, Phase 5 (AID 2283599). The procedure, abridged: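 Beta-lactamase reporter ratio (blue 460 nm over green 530 nm, 405 nm excitation) after 2 h CCF4-AM loading, in HCT-116 cells exposed 16 h at 37 C to compounds pinned at 217-fold dilution. Increases relative to DMSO baseline scored.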

For assay [6] the target is unchanged. Briefly: TOX21_p53_BLA_p4_ratio: Tox21 HCT-116 p53 Agonism Beta-lactamase Assay, Ratio, Phase 4 (AID 2283601). A digest of the protocol: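 Signal is the blue/green (460nm/530nm) ratio of cleaved versus uncleaved CCF4-AM substrate, read after 2 h substrate loading. Cells were HCT116 carrying the p53-responsive beta-lactamase reporter, dosed 16 h at 37C, 5% CO2; CellTiter-Glo measured in parallel.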

Assay [7] shares this target. Briefly: TOX21_p53_BLA_p3_ratio: Tox21 HCT-116 p53 Agonism Beta-lactamase Assay, Ratio, Phase 3 (AID 2283596). The procedure, abridged:
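Cells were seeded at 4000/well, rested 5 h at 37C, then dosed with DMSO compound solutions (217-fold dilution) for 16 h. CCF4-AM substrate was loaded for 2 h at room temperature, and the 460/530 nm emission ratio was fitted for gain of signal versus DMSO.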

Sequence of Cellular tumor antigen p53 (Homo sapiens) (P04637 whole entry, looked up): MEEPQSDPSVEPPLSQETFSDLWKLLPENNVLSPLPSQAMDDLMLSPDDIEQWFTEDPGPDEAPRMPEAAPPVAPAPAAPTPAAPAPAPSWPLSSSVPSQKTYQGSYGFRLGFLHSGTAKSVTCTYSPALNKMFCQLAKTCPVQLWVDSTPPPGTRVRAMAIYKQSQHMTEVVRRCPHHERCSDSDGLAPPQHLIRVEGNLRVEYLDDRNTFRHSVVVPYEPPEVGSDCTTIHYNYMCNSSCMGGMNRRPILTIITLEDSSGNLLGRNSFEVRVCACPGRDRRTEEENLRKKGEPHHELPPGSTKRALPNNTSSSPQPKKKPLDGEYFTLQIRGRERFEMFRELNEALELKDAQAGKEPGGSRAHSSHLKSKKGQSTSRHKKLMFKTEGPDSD

On to `CC(=O)O[C@H](CC(=O)[O-])C[N+](C)(C)C`, for which the outcome in assay [1], in assay [2] and in assay [3] was inactive.
Regarding `CCCCCCCCCCCCCCCC(=O)O`, the outcome in assay [1], in assay [2], in assay [4], in assay [5], in assay [3] and in assay [6] was inactive.
Regarding `C[C@H]1C[C@H]2[C@@H]3CCC4=CC(=O)C=C[C@]4(C)[C@@]3(F)[C@@H](O)C[C@]2(C)[C@@]1(O)C(=O)COP(=O)(O)O`, the outcome in assay [1], in assay [2], in assay [3] and in assay [6] was inactive.
Consider `CCCCCCCCCCN`, for which the result in assay [1], in assay [2], in assay [4], in assay [5], in assay [3] and in assay [6] was inactive.
For `COc1cccc(OC)c1`, the result in assay [1], in assay [2], in assay [3] and in assay [6] was inactive.
For `CO[Si](CCCn1c(=O)n(CCC[Si](OC)(OC)OC)c(=O)n(CCC[Si](OC)(OC)OC)c1=O)(OC)OC`, the outcome in assay [1], in assay [2], in assay [4] and in assay [6] was inactive.
With `CCCCCCCCCCCCCOS(=O)(=O)O`, the concentration at half-maximal activity (AC50) was 85.6 µM (active) in assay [1], 85.4 µM (active) in assay [5], 66.6 µM (active) in assay [3] and 83.6 µM (active) in assay [6]. In addition, the result in assay [2] was inactive.
Take `CC[Si](OC(C)=O)(OC(C)=O)OC(C)=O`: the result in assay [1], in assay [2], in assay [4], in assay [5] and in assay [3] was inactive.
As to `CCC(C)CCCC(C)(C)O` (centres undefined), the result in assay [1], in assay [2] and in assay [6] was inactive.
For the molecule `O=C(O)CCCCC1CCSS1` (centres undefined), the result in assay [1], in assay [2], in assay [7], in assay [3] and in assay [6] was inactive.
Take `CC(=O)C(C)=O`: the outcome in assay [1], in assay [2], in assay [4], in assay [3] and in assay [6] was inactive.
For `O=P(c1ccccc1)(c1ccccc1)c1ccccc1`, the result in assay [1], in assay [2], in assay [4] and in assay [3] was inactive.
In the case of `CCC(=O)/C=C/C1C(C)=CCCC1(C)C` (centres undefined), the result in assay [1], in assay [2], in assay [5] and in assay [6] was inactive.
As for `CCCCCCCCCCCCSC`, the result in assay [1], in assay [2], in assay [5], in assay [3] and in assay [6] was inactive.
For the molecule `CCCCC(CC)COC(=O)/C=C\C(=O)OCC(CC)CCCC` (centres undefined), the outcome in assay [1], in assay [2], in assay [4], in assay [5] and in assay [6] was inactive.
On to `CC(=O)OCCOC(C)=O`, for which the outcome in assay [1], in assay [2], in assay [4], in assay [5], in assay [3] and in assay [6] was inactive.
In the case of `CCCCCOC(=O)CCC`, the result in assay [1], in assay [2], in assay [5], in assay [3] and in assay [6] was inactive.
For the molecule `C#C[C@]1(O)CC[C@H]2[C@@H]3CCC4=Cc5oncc5C[C@]4(C)[C@H]3CC[C@@]21C`, the outcome in assay [1], in assay [2], in assay [4], in assay [5], in assay [3] and in assay [6] was inactive.
On to `O=[N+]([O-])c1cc(C(F)(F)F)ccc1Cl`, for which the outcome in assay [1], in assay [2], in assay [3] and in assay [6] was inactive.

In general, AC50 refers to the concentration at which the activity in the assay is half-maximal.
